Source: PubChem (several laboratories)
Shown are actives, neighbours in structure and some others; about 1.7% of the full set was active somewhere.
MazF activator: activators of E. coli MazEF toxin-antitoxin RNase, primary screen, biochemical, fluorescence, uHTS. Endoribonuclease toxin MazF (Escherichia coli (strain K12)), P0AE70. 350,000 compounds, 0.32% hits. activation, % at 20 µM. FAM/BHQ RNA-DNA oligo cleavage fluorescence, 5 h; in the data active means activation above about 50%
Target sequence (P0AE70 whole entry, looked up): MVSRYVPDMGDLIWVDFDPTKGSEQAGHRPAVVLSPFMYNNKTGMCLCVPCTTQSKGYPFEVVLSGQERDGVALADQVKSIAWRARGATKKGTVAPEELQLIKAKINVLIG
VHR inh abs: VHR1 phosphatase inhibitors, primary screen, biochemical, absorbance, uHTS; Dual specificity protein phosphatase 3 (Homo sapiens), P51452; recombinant VHR phosphatase, pNPP absorbance; inhibition, % at 13.3 µM; 290,000 compounds, 0.52% hits; in the data active means inhibition above about 50%
Target sequence (P51452 whole entry, looked up): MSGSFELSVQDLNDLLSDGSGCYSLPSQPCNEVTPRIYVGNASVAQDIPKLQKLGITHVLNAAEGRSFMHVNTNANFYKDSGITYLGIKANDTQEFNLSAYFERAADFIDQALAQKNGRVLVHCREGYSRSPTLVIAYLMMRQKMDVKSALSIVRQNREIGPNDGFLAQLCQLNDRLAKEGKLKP
BJeLR viability: MLPCN primary cell-based screen for lethality selective to Ras in HRASV12 cells | inhibition, % (no concentration beside the values) | BJeLR (HRASV12) viability, CellTiter-Glo ATP luminescence, 48 h | AID 1554, 2009 | 300,000 compounds, 0.17% hits; in the data active means inhibition above about 50%; inconclusive means no clear call, values can overlap the other calls
PfHsp40 rescue: rescue of yeast from PfHsp40 toxicity, primary screen, S. cerevisiae, ATP luminescence. S. cerevisiae expressing PfHsp40, growth rescue. 340,000 compounds, 0.68% hits. growth rescue, % at 12.5 µM; in the data active means growth rescue above about 28%, passing the limit was not always enough; inconclusive means no clear call, values can overlap the other calls;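 further: yeast W303a lacking pdr1 and pdr3 grown in galactose medium; growth measured after three days at 30 °C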
3CLpro inhibitor: SARS-CoV 3CLpro protease inhibitors, primary screen, biochemical, quenched FRET; Replicase polyprotein 1ab (Severe acute respiratory syndrome coronavirus), P0C6X7; recombinant SARS-CoV 3CLpro, quenched FRET peptide cleavage; inhibition, % at 6 µM; 290,000 compounds, 0.14% hits; in the data active means inhibition above about 12%
Vc quorum ag-1: inducers of Vibrio cholerae quorum light production without autoinducers, primary screen, BH1578 luxS cqsA deficient, single point. AID 588436, 2011. activation, % at 18.7 µM. 350,000 compounds, 0.16% hits. V. cholerae BH1578 lux reporter, luminescence, 6 h; in the data active means activation mostly above about 9.7%, no sharp cut-off; inconclusive means no clear call, values can overlap the other calls; inactive means mostly below about 3.7%
Vc quorum ag-2: V. cholerae lux activation without autoinducers – BH1578 luxS cqsA deficient, cherry-pick, plate reader, dose response; activation, % at 50 µM; 620 tested, under 10 active; AID 602243, 2012; shares compounds with Vc quorum ag-1; V. cholerae BH1578 lux reporter, luminescence, 6 h; call rule not given here
HeLa 24h tox: HeLa cell cytotoxicity, dose response, cytotoxicity control, 24 h, dry powder | shares compounds with Vc quorum ag-1 | HeLa viability, CellTiter-Glo ATP luminescence | activity change, negative = cytotoxicity, % at 35 µM | 25 tested, under 10 active;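 active means signal drop with fitted half-maximal concentration at or below twice the highest valid dose; inconclusive means flat curve with 30 to 70% loss, or poor fit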
An asterisk follows results filed as active; i = inactive; ? = inconclusive; · = not tested or not shown; + = active, no number.

SMILES | MazF activator | VHR inh abs | BJeLR viability | PfHsp40 rescue | 3CLpro inhibitor | Vc quorum ag-1 | Vc quorum ag-2 | others
Cc1cc(C(=O)OCC(=O)Nc2ccccc2F)c(C)o1 | -2 | 25 | 15 | -1 | 1 | 57* | 15
Cc1ccc(S(=O)(=O)NCCC(=O)O)cc1 | 0 | -2 | 2 | 1 | -2 | 33* | 0
CNc1cc(-n2nc(C)cc2-c2ccccc2)ncn1 | -1 | 32 | -6 | -1 | -3 | -1 | ·
O=C(CCNC(=O)c1ccc(Br)cc1)NCc1ccco1 | -1 | · | -8 | 0 | · | i | ·
Cc1ccc(-n2nnnc2SCC(=O)NCC2CCCO2)cc1C (configuration not stated) | 3 | · | · | 1 | · | 12 | -101
COc1ccc(-c2cc(CCCC(=O)NCCc3cc(OC)ccc3OC)no2)cc1 | 0 | 10 | -11 | 1 | -4 | 12 | 8
O=C(Cc1ccc(Cl)cc1)NNC1CC(=O)N(c2ccc3ccccc3c2)C1=O (configuration not stated) | -5 | 15 | 22 | 0 | -4 | i | ·
COC(=O)Nc1nn(-c2ccc(OC)cc2)c(=O)c(C#N)c1C | -5 | 8 | 19 | 0 | -2 | -1 | ·
CCCC(=O)NC1CCCc2c1cnn2-c1ccc(C)c(C)c1 (configuration not stated) | 8 | 6 | -27 | -1 | 7 | 23 | 0
O=C(COC(=O)c1cc(Cl)ccc1Cl)NC1CCCC1 | 6 | -11 | 2 | 0 | 3 | 28* | 29
CC(=O)N1CCN(S(=O)(=O)c2cccc(C(=O)NCCc3ccc(Cl)cc3)c2)CC1 | -1 | · | -17 | -1 | · | 2 | ·
Cc1nc2ccc(C(=O)OCC(=O)N(C)c3ccccc3)cc2nc1C | -2 | · | · | -1 | · | 14 | 0
O=C(c1cc2cc(Cl)ccc2oc1=O)N1CCCC1 | 3 | -18 | -7 | -1 | -4 | 7 | 0
COc1ccc(COC(=O)C2CCN(S(=O)(=O)c3cccs3)CC2)cc1 | -1 | · | -6 | 0 | · | -3 | ·
CCc1ccccc1NC1=NCC(=O)N1Cc1ccc(OC)cc1 | 2 | 20 | 18 | 2 | -7 | -1 | ·
O=[N+]([O-])c1ccc(S(=O)(=O)NCC(c2cccnc2)N2CCc3ccccc32)cc1 (configuration not stated) | 0 | · | 7 | 0 | · | 14 | 0
Fc1cccc(/C=N/Nc2nncc3ccccc23)c1 | -2 | 2 | 4 | -2 | -4 | 0 | ·
Cc1c(C(=O)O)sc(S(=O)(=O)N2CCN(C(=O)Cc3ccc(F)cc3)CC2)c1C(=O)O | -7 | · | · | 1 | · | 1 | ·
CC(C)(C)c1ccc(C(=O)OCC(=O)NC2CC2)cc1 | 1 | · | · | 0 | · | 26 | 18
Cc1ccc(S(=O)(=O)NCCC(=O)OCC(=O)N(Cc2ccccc2)C(C)(C)C)cc1C | -3 | · | 6 | 1 | · | 12 | 0
CCCCN(Cc1nc2ccccc2c(=O)[nH]1)C(=O)CN1C(=O)NC2(CCCCC2)C1=O | 4 | · | · | ? | · | 110* | 4
Cc1cc(OC(=O)c2ccc(C)c(C)c2)c([N+](=O)[O-])c(=O)[nH]1 | 4 | -22 | 3 | 1 | 1 | i | ·
COc1cccc(C(C)(O)c2nc(-c3ccc(F)c(Cl)c3)cs2)c1 (configuration not stated) | · | · | · | · | · | -1 | ·
O=[N+]([O-])c1cc(C=Nc2cccc3c(O)cccc23)ccc1Cl | · | 22 | -7 | · | 4 | · | ·
Cc1c(C(=O)c2ccc(F)cc2F)c2ccccn2c1CCc1ccccn1 | 4 | · | · | · | · | 12 | 0
SMILES | MazF activator | VHR inh abs | BJeLR viability | PfHsp40 rescue | 3CLpro inhibitor | Vc quorum ag-1 | Vc quorum ag-2 | others
NS(=O)(=O)c1ccc(CCNC(=O)C(=O)c2cn(CC(=O)N3CCCC3)c3ccccc23)cc1 | -14 | 24 | 5 | 1 | 4 | -2 | ·
O=C(O)c1ccccc1C(c1ccc(O)cc1)c1ccc(O)cc1 | 0 | · | 3 | -1 | 3 | i | ·
Cc1cc(C(=O)OCC(=O)NC2CCCCC2)c(C)o1 | 1 | 19 | 5 | -1 | -2 | 175* | 660
CCN(CC)CC(=O)N1c2ccccc2Oc2c(c(=O)n(C)c(=O)n2C)C1c1cccc([N+](=O)[O-])c1 (configuration not stated) | 2 | 17 | 5 | 0 | 3 | -1 | ·
COc1ccc(NS(=O)(=O)c2cccc(C(=O)N3CCCC(C)C3)c2)cc1 (configuration not stated) | 9 | · | 2 | -1 | · | 19 | 0
N#CC(Sc1ccccn1)c1ccc(Cl)cc1 (configuration not stated) | -1 | 6 | -7 | 0 | -2 | -1 | ·
CC(=O)NN1C(=O)c2ccccc2NC1c1ccc([N+](=O)[O-])o1 (configuration not stated) | 7 | 8 | -2 | 0 | 1 | i | ·
O=c1[nH]c2ccccc2n1Cc1ccc(Cl)cc1 | -2 | 27 | -5 | 0 | -9 | 17* | 1
O=Cc1ccc(-c2ccc(F)cc2)o1 | 3 | 8 | 13 | -1 | 0 | -1 | ·
CCOC(=O)c1c(C)[nH]c(C(=O)OCc2nc3ccsc3c(=O)[nH]2)c1C | -8 | · | · | · | · | -6 | ·
COC(=O)c1cc(NC(=O)C2CC=CCC2C(=O)O)cc(C(=O)OC)c1 (configuration not stated) | 7 | 10 | 4 | -1 | 6 | 7.6* | 1
CCCCc1nnc(NC(=O)c2ccc(OCc3c(C)noc3C)cc2)s1 | -6 | · | · | 0 | · | -2 | ·
CCn1nnc(NCc2ccc(C)cc2)n1 | · | · | · | · | · | · | · | HeLa 24h tox=10
O=c1ncn(-c2cccc(Cl)c2)c2ccccc12 | -3 | · | 1 | 0 | · | + | 619 | HeLa 24h tox=0
CCOC(=O)N1CCN(C(=S)NCCOC)CC1 | -3 | 18 | 3 | 0 | 1 | 12 | 0
O=C(COC(=O)c1ccc(O)cc1)c1ccc2c(c1)OCCO2 | -1 | · | · | 1 | · | 14 | 6
CCNc1nc(NC(C)(C)C)nc(N2CCCC2)n1 | 4 | 13 | -13 | -1 | 0 | -10 | ·
Cc1ccc(C(=O)OCC(=O)NCCNC(=O)COC(=O)c2ccc(C)s2)s1 | 2 | · | -13 | 0 | · | 12 | 0
Cc1noc(C)c1COc1ccc(C(=O)NCC(c2c(F)cccc2Cl)N(C)C)cc1 (configuration not stated) | 1 | · | · | -1 | · | 19 | 0
C[C@H]1CN([C@@H](C)CO)C(=O)c2cccc(NC(=O)C3CC3)c2O[C@H]1CN(C)S(=O)(=O)c1cccs1 | 6 | · | · | -1 | · | 24 | 0
CC(C)c1ccc(OCC(=O)NC2CCCC2)cc1 | -3 | -2 | 0 | 1 | -5 | · | i
